About 83,000 compounds went through this panel and 20% of them were active in at least one assay; those are over-represented in the sample as a whole.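 Assay: single dose, 48 h. Readout: percent growth (0 = no net growth; negative = cell death). Active: <10.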 Calls of active or inactive are those of the source.
tested on: SW-620 colon; assay: NCI-60 one-dose screen, 48 h (100 = growth as untreated, 0 = no growth, -100 = all killed); settings: 10 µM

Row | SMILES | growth
1 | O=C1/C(=C/c2ccc(O)cc2)Oc2ccc(Cl)cc21 | 103% (inactive)
2 | COc1cc(/C=C/C(=O)c2cc(-c3ccc(F)cc3)ccc2O)cc(OC)c1OC | 80.9% (inactive)
3 | COc1ccc(C(=O)n2nc(CC(=O)NCc3ccccc3)nc2N)cc1 | 105% (inactive)
4 | COc1cc(/C=C/C(=O)c2cc(-c3ccc(C(F)(F)F)cc3)ccc2O)cc(OC)c1OC | 54.9% (inactive)
5 | CN(C1c2ccccc2Oc2ccccc21)S(=O)(=O)c1cc(Cl)ccc1Cl | 30.3% (inactive)
6 | O=C1CC(c2cccc(-c3cccnc3)c2)=Nc2ccc(Br)cc2N1 | 81.8% (inactive)
7 | COc1ccc(-c2oncc2-c2cc(OC)c3c(c2)OCO3)cc1 | 16.4% (inactive)
8 | Cc1ccc([P+](Cc2ccc([N+](=O)[O-])cc2)(c2ccc(C)cc2)c2ccc(C)cc2)cc1 | 45.2% (inactive)
9 | COc1ccc(C2=NNC(c3sc(Cl)nc3Cl)C2)cc1 (stereo not drawn) | 29.1% (inactive)
10 | COc1ccccc1CNCCCN1C(=O)c2ccc3c4c(ccc(c24)C1=O)C(=O)N(CCCNCCNCCCN)C3=O | 8.12% (active)
11 | C[C@@H]1C(=O)N(C[C@H](Cc2ccccc2)NC(=O)OCc2ccccc2)[C@]1(Cc1ccccc1)C(=O)OCc1ccccc1 | 52.6% (inactive)
12 | Cc1cccc2c(Nc3ccc(NS(C)(=O)=O)cc3)c3ccc([N+](=O)[O-])cc3nc12 | -43.5% (active)
13 | O=C(Cn1ccc(=O)[nH]c1=O)c1ccc([N+](=O)[O-])o1 | 102% (inactive)
14 | CC1(C)CCc2cc(-c3ccn(S(=O)(=O)c4ccc(Cl)cc4)n3)ccc2O1 | 87.7% (inactive)
15 | COc1cc(-c2nc(-c3nnc(-c4cccnc4)o3)c3ccccn23)cc(OC)c1OC | 92.8% (inactive)
16 | NCCNc1ccc2cc(-c3nc4ccccc4[nH]3)c(=O)oc2c1 | 103% (inactive)
17 | Nc1cc2c(cc1Cl)-c1ccc(Cl)cc1C2=O | 95.8% (inactive)
18 | C[n+]1c(/C=C/c2c[nH]c3ccccc23)ccc2ccccc21 | 48.8% (inactive)
19 | N#C/C(=C\N1C(=O)/C(=C/c2cccc([N+](=O)[O-])c2)SC1=S)c1nc2ccccc2s1 | 105% (inactive)
20 | COC(=O)C1(C(=O)OC)C2C(=O)C3C(C21)C3(C(=O)OC(C)(C)C)C(=O)OC(C)(C)C (stereo not drawn) | 106% (inactive)
21 | COc1ccc(/C(=C/c2cc(OC)c(OC)cc2[N+](=O)[O-])C(=O)O)cc1 | 105% (inactive)
22 | O=CNc1c(Cl)cc2c(c1Cl)Cc1cc([N+](=O)[O-])ccc1-2 | 41.4% (inactive)
23 | CCCCCC(CCC)COC(=O)c1ccc(OC)cc1 (stereo not drawn) | 104% (inactive)

From PubChem BioAssay (NCI)
